The entries come from a sample that favours hits as a whole.
mHTT-CaM PPI inh = mHTT-calmodulin interaction abrogation. AlphaScreen His-mHTT/GST-CaM binding, luminescence. inhibition, % at 15 µM. 190,000 tested, 3.6% active. P42858
Pf apPOL block = Pf-apPOL DNA polymerase inhibition; 210,000 tested, 0.25% active; Recombinant Pf-apPOL, molecular beacon fluorescence, 1.5 h; inhibition, % at 10 µM; AID 1794808
Hits are given with their value; n = inactive; x = no result given. Rule as the data show it: active = inhibition above about 50%; inactive = the rest.

SMILES | mHTT-CaM PPI inh | Pf apPOL block
O=C1C(=O)N(Cc2ccc(F)cc2)c2ccc([N+](=O)[O-])cc21 | n | n
CCOc1cc(/C=C2/C(=O)ON=C2C)ccc1OCc1cccc(Cl)c1 | 99.0 | n
O=S(=O)(NCC(O)c1ccc(C(F)(F)F)cc1)c1ccc2c(c1)CCCC2 (centres undefined) | 100 | n
CS(=O)(=O)c1ccc2nc(NC(=O)/C=C/c3ccccc3Cl)sc2c1 | 75 | n
COc1cccc(C2C(C#N)=C(N)OC3=C2C(=O)CCC3)c1 (centres undefined) | n | n
COCCCNC(=O)c1ccc2c(c1)ncn2-c1ccc(C)c(Cl)c1 | n | n
CCC(=O)NC1=NC(=O)/C(=C\c2ccc(-c3ccccc3F)o2)S1 | n | n
CCCC(=O)NC(c1cccs1)c1cc([N+](=O)[O-])c2cccnc2c1O (centres undefined) | 100.0 | n
O=C(c1ccoc1)N1CCC(CCOc2ccc(F)cc2)CC1 | n | n
Cc1ccc(Cl)cc1N1CCN(C(=O)C2CCN(c3ccncc3)CC2)CC1 | 100 | n
Nc1ccccc1C(=O)NN=Cc1ccccc1O | x | n
COc1cc([N+](=O)[O-])cc2c1NC(c1ccc(Br)cc1)C1CC=CC21 (centres undefined) | n | n
O=C(CN1C(=O)/C(=C/c2ccc(Cl)cc2)Sc2ccccc21)NCc1ccccn1 | 54 | n
CCc1ccc(NC(=O)CN(c2cccc([N+](=O)[O-])c2)S(C)(=O)=O)cc1 | n | n
N#Cc1ccc(C(=O)Nc2nnc3ccccn23)cc1 | n | n
Oc1ccc(-c2csc(-c3c[nH]c4ccccc34)n2)cc1O | 99 | n
COc1cc(NC(=O)N2CCC(N3CCN(Cc4ccccc4)C3=O)CC2)cc(OC)c1 | n | n
NC(=NOC(=O)Nc1cccc(Cl)c1)c1ccno1 | x | n
N/N=C1/C2CN3CCN(C2)CC1(Cc1ccccc1)C3 | n | x
Cc1c(S(=O)(=O)CCNC(=O)Nc2ccc3c(c2)OCO3)c2ccccc2n1C | n | n
Cc1ccc(NC(=O)C2CCN(c3cc(N4CCSCC4)ncn3)CC2)cc1 | n | n
O=C1NC(=Nc2ccccc2Cl)S/C1=C/c1cccc(C(=O)O)c1 | n | n
CCOc1ccccc1C1Nc2ccccc2NC2=C1C(=O)CC(c1cccs1)C2 (centres undefined) | n | n
COc1cccc(CNC(=O)Cn2cnc3c(c2=O)CN(Cc2ccccc2)CC3)c1OC | n | n
Cc1nnsc1-c1n[nH]c(C)c1C(=O)NN=Cc1c(Cl)cccc1Cl | x | n
SMILES | mHTT-CaM PPI inh | Pf apPOL block
O=C(Nc1ccccc1)C1C(c2ccccc2)C1(Cl)Cl (centres undefined) | n | n
CC(=O)C1=C(C)NC(C)=C(C(C)=O)C1c1cccc([N+](=O)[O-])c1 | x | n
CC(C)CCNC(=O)C1(C)CCc2ccccc2C(=O)N1CCc1c[nH]c2ccccc12 (centres undefined) | 98 | n
COc1ccc(C(Nc2cccc(C)n2)c2ccc3ccc(C)nc3c2O)cc1C (centres undefined) | 89.0 | n
Oc1ccccc1C=NNc1nc2c(Cl)cc(Cl)cc2s1 | x | n
O=C1CNC(=S)N1CCc1c[nH]c2ccccc12 | x | n
Cc1ccc2[nH]c3c(c2c1)CCC3O (centres undefined) | 78.3 | n
Clc1ccc(Cn2cnc(Cl)c2Cl)cc1Cl | 73 | n
Cc1ccc(CNC(=O)C2CCCN(C(=O)c3ccccc3Cl)C2)o1 (centres undefined) | n | n
COc1ccc(C2CC(c3ccc(F)cc3)=NN2C(=O)CN2CCCCC2)cc1 (centres undefined) | n | n
Cc1ccc(-c2nc3ccccn3c2NC(=O)C(C)Cl)cc1 (centres undefined) | n | n
Cc1cc(C(=O)N2CCN(c3ccccc3)CC2)ccc1[N+](=O)[O-] | n | n
CC1=Nc2ccccc2C1=Cc1c(O)n(-c2ccc(C)cc2)c(=O)[nH]c1=O | n | n
COc1ccc(NC(=O)c2cc3cccc(OC)c3oc2=O)c(OC)c1 | n | 100
O=C(Nc1cc(F)ccc1F)N1CCC2(CC1)Nc1cc(F)ccc1-n1cccc12 | 59 | n
O=C(Cn1ccc2ccc(N3CCCCC3)nc21)NC1CCCC1 | n | n
O=[N+]([O-])c1ccc2cc(Br)c3ccccc3c2c1 | x | n
Cc1cccc(CNC(=O)c2nn(C)c3c2CN(C(=O)c2cccc(Cl)c2)CC3)c1 | 76.0 | n
COc1cc(/C=C2/SC(=Nc3cc(C)cc(C)c3)NC2=O)cc([N+](=O)[O-])c1O | 54 | n
N#Cc1cccc(C(=O)Cc2cccc(Oc3ccccc3)c2)c1 | x | 56
O=S(=O)(Nc1cccnc1)c1ccc2[nH]c3c(c2c1)CCCCC3 | n | n
O=[N+]([O-])c1cc(Cl)ccc1Sc1ccccc1 | x | n
CN1C(=O)C2(OCC(C)(c3ccccc3)CO2)c2ccccc21 (centres undefined) | n | n
CCC(=O)Nc1nc2ccccc2n1C | n | n
Cc1ccc(C(=O)N2CCc3c(c(-c4nc(C)no4)nn3C)C2)cc1 | n | n
SMILES | mHTT-CaM PPI inh | Pf apPOL block
COc1ccc(C2(CNC(=O)c3ccccc3[N+](=O)[O-])CCCC2)cc1OC | 100 | n
Cc1ccc(NC(=O)C2CC(=O)N(c3ccc4oc(C)nc4c3)C2)c(F)c1 (centres undefined) | n | n
NS(=O)(=O)c1ccc2c(c1)C1C=CCC1C(c1ccc(Br)cc1)N2 (centres undefined) | 84 | n
CC(C)CNC(=O)C1CC(=O)N(c2ccc(F)cc2)C1 (centres undefined) | n | n
COc1ccc([N+](=O)[O-])cc1NCc1ccccc1F | n | n
Cc1ccc([C@H]2C[C@@H](n3cc(C4CC4)nn3)[C@H](O)CN2CC2CCCCC2)cc1 | n | n
COc1cc([N+](=O)[O-])ccc1-c1ccc(/C=C2/C(=O)N(c3cccc(Cl)c3)N=C2C)o1 | n | n
Cc1ccc(C(C)NC(=O)C2CCN(c3cnc4nccnc4c3)CC2)c(C)c1 (centres undefined) | n | n
O=C(CSCc1ccc(F)cc1)N1CCC2(CC1)Nc1cc(F)ccc1-n1cccc12 | 100 | n
Cc1nc(C)c(-c2nnc(NC(=O)CCS(=O)(=O)c3ccccc3)o2)s1 | n | n
CCN1CCN(CC(O)COc2cc(C)ccc2C)CC1 (centres undefined) | n | n
COc1ccccc1CCC(=O)N1CCc2c(nc3cc(-c4ccccc4)[nH]n3c2=O)C1 | 59 | n
COc1cccc(Oc2c(C(F)(F)F)oc3c(CN(C)C)c(O)ccc3c2=O)c1 | n | n
CC(C)c1[nH]nc2c1C1(C(=O)Nc3ccc(Cl)cc31)C(C#N)=C(N)O2 (centres undefined) | n | n
CCc1ccc(S(=O)(=O)Nc2ccc(Cl)cn2)cc1 | n | n
COCCn1c(C2CCN(C(=O)Nc3cc(Cl)cc(Cl)c3)C2)nc2ccncc21 (centres undefined) | n | n
COc1ccc(S(=O)(=O)N2CCN(c3ccc(N4CCCC4)nn3)CC2)cc1Cl | 72.2 | n
CCN(c1ccc(C)c(C)c1)S(=O)(=O)c1ccc2c(c1)CC(C)N2C(C)=O (centres undefined) | 70.0 | n
COc1ccc2c(c1)NC1(CCN(C(=O)Cc3cccc(F)c3)CC1)c1cccn1-2 | 73 | n
COc1cc2c(cc1OC)C(C(=O)Nc1ccc(F)cc1)C1c3ccccc3CCN1C2=O (centres undefined) | n | n
CCOC(=O)COc1ccc2c(-c3cc4cccc(OCC)c4oc3=O)cc(=O)oc2c1 | n | n
COc1cc(SC)ccc1C(=O)NCc1ccc(S(N)(=O)=O)cc1 | n | n
O=C(Nc1ccc(Br)cc1F)N1CC2CCCN2c2ccccc21 (centres undefined) | n | n
CCOc1ccc(N=Cc2cc(C)cc(I)c2O)cc1 | n | n

Bioassay records from PubChem.
